According to PubChem BioAssay AID1159580 (chemical genetic matrix, 2015):
Where “and” joins values, the source holds several entries; their conditions need not be identical. Identical values can stand only once. About 2,000 (36%) of roughly 5,500 compounds were called active. Inconclusive results (about 18%) are left out. Cut-off read from the data, not from the text of the source: active = normalized growth mostly below about 0.91 (no sharp cut-off); inconclusive = no clear call, values can overlap the other calls; inactive = mostly above about 0.92. Some of the results follow.

Test: chemical genetic growth profiling, strain panel (AID 1159580);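 note: tested at 20 µM; growth read once vehicle control cultures reached saturation at 30 °C; 1 = growth at the plate median or of vehicle wells; lower values mean less growth of the strain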
Conditions: S. cerevisiae deletion strains, growth OD

Measured: normalized growth

COc1cc(NS(=O)(=O)c2ccc(N)cc2)ncn1
inactive: locus YAL013W, strain DEP1, active compounds read low 0.998 | locus YAL021C, strain ccr4, active compounds read low 0.988 | locus YAL026C, strain drs2, active compounds read low 0.978 | locus YAL030W, strain snc1, active compounds read low 0.999 | locus YBL061C, strain skt5, active compounds read low 0.987 | locus YBR009C, strain hhf1, active compounds read low 0.996 | locus YBR021W, strain FUR4, active compounds read low 1 | locus YBR023C, strain chs3, active compounds read low 0.983 | locus YBR171W, strain sec66, active compounds read low 0.968 | locus YBR229C, strain ROT2, active compounds read low 0.955 | locus YBR231C, strain swc5, active compounds read low 0.979 | locus YBR279W, strain paf1, active compounds read low 0.964 | locus YCL011C, strain gbp2, active compounds read low 0.968 | locus YCL016C, strain dcc1, active compounds read low 0.981 | locus YCL029C, strain bik1, active compounds read low 0.977 | locus YCL061C, strain MRC1, active compounds read low 0.979 | locus YCL069W, strain vba3, active compounds read low 0.98 | locus YCR088W, strain abp1, active compounds read low 0.97 | locus YDL005C, strain med2, active compounds read low 0.978 | locus YDL035C, strain GPR1, active compounds read low 0.993 | locus YDL040C, strain nat1, active compounds read low 0.969 | locus YDL074C, strain BRE1, active compounds read low 0.966 | locus YDL101C, strain DUN1, active compounds read low 0.979 | locus YDL134C, strain PPH21, active compounds read low 1.01 | locus YDL185W, strain tfp1, active compounds read low 0.983 | locus YDL192W, strain arf1, active compounds read low 0.978 | locus YDR001C, strain nth1, active compounds read low 0.973 | locus YDR069C, strain doa4, active compounds read low 1.03 | locus YDR101C, strain arx1, active compounds read low 0.972 | locus YDR137W, strain rgp1, active compounds read low 0.991 | locus YDR159W, strain sac3, active compounds read low 0.916 | locus YDR162C, strain NBP2, active compounds read low 0.995 | locus YDR195W, strain ref2 0.918 | locus YDR297W, strain sur2, active compounds read low 1 | locus YDR318W, strain mcm21, active compounds read low 0.988 | locus YDR334W, strain swr1, active compounds read low 0.948 | locus YDR335W, strain msn5, active compounds read low 0.971 | locus YDR388W, active compounds read low 0.979 | locus YDR392W, strain spt3, active compounds read low 0.982 | locus YDR502C, strain sam2, active compounds read low 0.984 | locus YEL003W, strain gim4, active compounds read low 1 | locus YEL037C, strain rad23, active compounds read low 0.999 | locus YEL061C, strain CIN8 (second series), active compounds read low 0.96 | locus YEL061C, strain CIN8, active compounds read low 0.982 | locus YER015W, strain faa2, active compounds read low 0.984 | locus YER016W, strain bim1, active compounds read low 0.992 | locus YER110C, active compounds read low 0.973 | locus YER111C, strain swi4, active compounds read low 0.968 | locus YER155C, strain BEM2 (second series), active compounds read low 0.975 | locus YER155C, strain BEM2, active compounds read low 1 | locus YER167W, strain BCK2, active compounds read low 0.992 | locus YFR010W, strain ubp6, active compounds read low 0.97 | locus YGL078C, strain dbp3, active compounds read low 0.977 | locus YGL086W, strain mad1, active compounds read low 0.981 | locus YGL167C, strain pmr1, active compounds read low 0.981 | locus YGL173C, strain kem1, active compounds read low 0.993 | locus YGL227W, strain vid30, active compounds read low 0.959 | locus YGL240W, strain doc1, active compounds read low 0.958 | locus YGL248W, strain PDE1, active compounds read low 0.978 | locus YGL253W, strain hxk2, active compounds read low 0.979 | locus YGR078C, strain PAC10, active compounds read low 0.977 | locus YGR135W, strain pre9, active compounds read low 0.999 | locus YGR252W, strain gcn5, active compounds read low 0.987 | locus YHR013C, strain ard1, active compounds read low 0.986 | locus YHR027C, strain rpn1, active compounds read low 0.983 | locus YHR030C, strain SLT2, active compounds read low 0.997 and 0.991 | locus YHR079C, strain IRE1 (second series), active compounds read low 0.99 | locus YHR079C, strain IRE1, active compounds read low 0.97 | locus YHR094C, strain hxt1, active compounds read low 0.987 | locus YHR129C, strain ARP1, active compounds read low 0.995 | locus YHR142W, strain chs7, active compounds read low 0.968 | locus YHR200W, strain rpn10, active compounds read low 0.982 | locus YIL066C, strain RNR3, active compounds read low 0.976 | locus YIL073C, strain SPO22, active compounds read low 1.02 | locus YIL125W, strain kgd1, active compounds read low 0.982 | locus YIR030C, strain dcg1, active compounds read low 0.974 | locus YJL092W, strain hpr5, active compounds read low 0.98 | locus YJL095W, strain BCK1 (second series), active compounds read low 0.976 | locus YJL095W, strain BCK1, active compounds read low 0.989 and 0.983 | locus YJL115W, strain asf1, active compounds read low 0.964 | locus YJL129C, strain trk1, active compounds read low 0.963 | locus YJL134W, strain LCB3, active compounds read low 0.992 | locus YJL154C, strain vps35, active compounds read low 0.971 | locus YJL164C, strain tpk1, active compounds read low 1 | locus YJL166W, strain qcr8, active compounds read low 0.982 | locus YJL168C, strain set2, active compounds read low 0.985 | locus YJL187C, strain SWE1 (second series), active compounds read low 0.962 | locus YJL187C, strain SWE1, active compounds read low 0.981 | locus YJR043C, strain POL32, active compounds read low 0.994 | locus YJR066W, strain TOR1, active compounds read low 0.943
